Only some compounds are listed: those with a hit (about 21% of all), similar ones and a draw of the others.
SARS PLP yeast – qHTS of Yeast-based Assay for SARS-CoV PLP. hit rate 0.19% among 330,000. Potency, µM (titrated, usually from 32.9 µM), most hits filed as activators. S. cerevisiae expressing SARS-CoV PLpro, growth rescue; also: nearly all actives have a fitted effect of over 55% in size
CHX counter – Cycloheximide Counterscreen for Small Molecule Inhibitors of Shiga Toxin; hit rate 12% among 300,000; max response, %; cell reporter, cycloheximide protein synthesis inhibition counterscreen; in the data active = max response mostly above about 13%, no sharp cut-off; inactive = mostly below about 14%; also: read at 38.3 µM for the half of the compounds with a filed dose
Shiga inhibitor – A qHTS for Small Molecule Inhibitors of Shiga Toxin; Vero cells, Shiga toxin protein synthesis inhibition reporter; inhibition, % at 38.7 µM; hit rate 9.2% among 290,000; in the data active = inhibition mostly above about 28%, no sharp cut-off; inactive = mostly below about 43%
Pf growth 48h – Primary qHTS for delayed death inhibitors of the malarial parasite plastid, 48 hour incubation | AID 504832, 2011 | P. falciparum luciferase growth in erythrocytes, 48 h | Potency, µM (top dose mostly 28.7 µM), most hits filed as inhibitors | hit rate 5.9% among 310,000; active = well fitted inhibition curve with a large enough effect; inconclusive = small, poorly fitted or top-dose-only effect, or another doubt; inactive = no such curve, though single readings can be large or run the other way
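Luminescence readout; reporter = integrated firefly luciferase in P. falciparum. RBC culture at 2% hematocrit, 0.1% parasitemia final, 37 C/5% CO2; decreased signal taken as growth inhibition.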
NS1 function inh – qHTS Assay for Inhibitors of Influenza NS1 Protein Function. Potency, µM (highest dose often 46.1 µM). hit rate 0.4% among 270,000; also: actives are rising curves; nearly all actives have a fitted effect of over 50% in size
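Compounds were scored for reversing the slow growth caused by influenza A NS1 in S. cerevisiae, measured by optical density at 600 nm. Assay medium contained 2% galactose at pH 6.0; NS1-free yeast of the same strain were the positive control.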
Pf growth 96h – Primary qHTS for delayed death inhibitors of the malarial parasite plastid, 96 hour incubation | P. falciparum luciferase reporter growth, 96 h | Potency, µM (series often up to 28.7 µM), most hits filed as inhibitors | hit rate 6.9% among 320,000 | AID 504834, 2011; active = well fitted inhibition curve with a large enough effect; inconclusive = small, poorly fitted or top-dose-only effect, or another doubt; inactive = no such curve, though single readings can be large or run the other way
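Two parasite generations (96 h, 37 C, 5% CO2) of compound exposure in infected erythrocytes (0.05% parasitemia, 2% hematocrit). Luciferase-reporter P. falciparum; decreased luminescence indicates inhibited growth, aimed at apicoplast-acting delayed death.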
Hits are given with their value; . = inactive; ? = inconclusive; / = no result given; [ ] = another dose, or the depositor's remark. Unless noted, calls follow the shape of the full dose curve.

SMILES	SARS PLP yeast	CHX counter	Shiga inhibitor	Pf growth 48h	NS1 function inh	Pf growth 96h
O=C(Nc1cc(Cl)cc(Cl)c1)C1CC(=O)N(C2CCCC2)C1 (stereo not drawn)	.	/	/	.	/	.
CCN(CC(=O)Nc1ccc(OC)cc1)C(=O)c1ccc2c(c1)NC(=O)CS2	.	/	/	.	/	.
CC(C)CCNC(=O)C1CCN(S(=O)(=O)c2ccc3c(c2)CC(C)N3C(=O)C2CCC2)CC1 (stereo not drawn)	.	.	.	14.7µM	.	?
CN(Cc1c(C(=O)N/N=C/c2cccs2)nnn1-c1nonc1N)c1ccccc1	.	.	.	.	.	.
CC(C)OC(=O)CC(=O)CSc1nc2c(c(-c3cccs3)c1C#N)CCC2	.	.	.	.	.	.
CCn1c(SCc2cccc(F)c2)nc2c(c1=O)SCC2	.	.	.	?	/	.
Cc1cccc(C(=O)Nc2ccccc2C(=O)OCC(=O)Nc2ccc(C#N)cc2)c1	.	46.2	54.5	.	.	.
CN(C)c1ccc(/C=N/NC(=O)C(=O)N2CCCCCC2)cc1	.	25.5	.	.	.	?
CCOC(=O)n1cc(-c2cnc(CNC(=O)C(C)(c3ccccc3)c3ccccc3)o2)c2ccccc21	.	.	.	?	?	?
O=C(CSc1nnc(COc2cccc3ccccc23)o1)N1c2ccccc2CCc2ccccc21	/	.	.	.	.	.
CC(C)(C)c1ccc(NC(=O)COC(=O)CCN2C(=O)c3cccc([N+](=O)[O-])c3C2=O)cc1	.	17.9	.	.	.	.
COc1cccc(Oc2nccc(N(C)C)c2C#N)c1	.	15	39	.	.	.
COc1cc(C(=O)N/N=C(\C)Cn2nc([N+](=O)[O-])cc2C)ccc1O	.	.	.	.	.	.
CCCN1CCCC(c2cccc(S(C)(=O)=O)c2)C1 (stereo not drawn)	/	.	.	/	/	/
O=C(NNC(=S)Nc1ccccc1Cl)c1ccccc1	.	43	78	.	.	.
CCc1nc2cc(Cl)c(Cl)cc2nc1CC	.	.	.	.	.	.
CCCNC(=O)CN(c1cccc(F)c1)S(C)(=O)=O	.	.	.	.	.	.
CSc1nnc(SCC2=NNC(=O)SC2)s1	.	.	.	.	.	.
Cc1ccc2nc(SCC3CCCCO3)[nH]c2c1 (stereo not drawn)	.	29.7	43.9	.	.	.
Cc1ccc(C2=NS(=O)(=O)N(C)C(C(=O)NC(C)c3ccccc3)=C2)cc1 (stereo not drawn)	.	.	.	.	.	.
O=C(NC(=S)Nc1ccc(F)cc1)c1ccc2c(c1)OCCO2	.	70	101	.	.	?
Cc1cc(C)cc(NC(=O)c2cccc3c2C(=O)N(C2CCCCC2)C3)c1	/	.	.	?	.	12µM
O=C(NCCN1CCOCC1)N1CCOCC1	.	.	.	.	.	.
O=C1N(CCCCN2C(=O)C3(OCCO3)c3ccccc32)c2ccccc2C12OCCO2	.	.	.	.	.	.
NC(=O)COC(=O)c1ccc(Oc2ccccc2)cc1	.	28	.	.	.	/
SMILES	SARS PLP yeast	CHX counter	Shiga inhibitor	Pf growth 48h	NS1 function inh	Pf growth 96h
NC(=O)CSc1nnc(-c2ccc3c(c2)OCO3)o1	.	28	75	.	/	.
CC1CCCC(C)N1/N=C/c1ccc(N(C)C)cc1 (stereo not drawn)	.	.	.	.	/	.
Clc1cccc(CSc2nc3ccncc3[nH]2)c1	.	.	.	/	.	?
COc1ccc(CNC(=O)C2CCN(S(=O)(=O)c3cccc4cccnc34)CC2)cc1	.	.	.	.	.	.
O=C(OCCN1C(=O)c2ccccc2C1=O)c1ccc(S(=O)(=O)N2CCCCCC2)cc1	.	.	.	.	.	.[5.75 µM]
O=C(NCCCC1CCCC1)C1CCC(=O)N(Cc2cccc(C(F)(F)F)c2)C1 (stereo not drawn)	.	.	.	.	.	12µM
CCOC(=O)c1ccc(NC(=O)C2C3C=CC(C3)C2C(=O)O)cc1 (stereo not drawn)	.	.	.	.	.	?
Nc1ccc(N2CCCCC2)cc1N1CCCCC1	.	.	.	3.3µM	.	.
Nc1cc([N+](=O)[O-])cc2oc(-c3ccccc3)cc12	.	53.0	53.5	.	.	.
CC(C)(C)NC(=O)C1CCN(C(=O)c2ccc(-c3ccccc3)cc2)CC1	.	.	.	9.28µM	.	/
C/C(N)=C(/C#N)C(=O)CSc1nc2ccccc2c(=O)n1CCCOC(C)C	.	.	.	?	.	?
COc1ccc(NC(=O)N2CCCC2C(=O)NCCc2ccccc2)cc1 (stereo not drawn)	.	.	.	.	.	.
O=C(Cc1cccs1)NCCCc1ccccc1	.	.	.	?	.	.
O=C(CNC(=O)c1ccccc1F)NCCc1ccc(Cl)cc1	.	.	.	.	.	.
O=C1N(c2ccccc2C(F)(F)F)OC1(Cc1ccccc1)c1ccccc1 (stereo not drawn)	.	/	/	1µM	/	?
CCOC(=O)c1ccc(Nc2nc(N)c3cc(OC)c(OC)cc3n2)cc1	.	.	.	1.04µM	.	.
CCc1ccccc1N1CC(C(=O)Nc2cc(S(=O)(=O)N3CCCC3)ccc2Cl)CC1=O (stereo not drawn)	.	/	/	?	/	?
COc1cccc(C(=O)Nc2ccccc2N2CCN(C(=O)c3ccccc3)CC2)c1	.	/	/	/	/	/
CS(=O)(=O)N1CCN(c2ccccc2NC(=O)c2ccc3ccccc3c2)CC1	.	.	.	11.7µM	.	?
Cc1ccc(NC(=O)CCC(=O)c2cccs2)cc1F	.	27	.	.	.	.
Cc1c(O)c2ccccc2oc1=O	.	.	.	.	.	.
COc1ccc(C(=O)NCCc2ccc(F)cc2)cc1OC	.	26.6	.	.	.	.[5.75 µM]
c1ccc(Cn2c(-c3ccco3)nc3nc4ccccc4nc32)cc1	.	28	.	.	.	.
CC(C)CCNC(=O)c1cc([N+](=O)[O-])ccc1N1CCOCC1	.	.	.	.	.	.
O=C(Nc1nnc(SCc2ccc(F)cc2)s1)c1ccccn1	.	40.0	93.3	?	/	?
SMILES	SARS PLP yeast	CHX counter	Shiga inhibitor	Pf growth 48h	NS1 function inh	Pf growth 96h
O=C(N/N=C\c1c(F)c(F)c(F)c(F)c1F)c1ccc(-c2ccccc2)cc1	.	.	.	.	.	?
CC(=O)c1c(C)[nH]c(C(=O)NC(C)c2ccccc2)c1C (stereo not drawn)	.	.	.	.	/	.
CC(=O)c1ccc(O[C@@H]2O[C@H](CO)[C@@H](O)[C@H](O)[C@H]2O)cc1	.	/	/	/	/	/
COc1ccc(NC(=O)CN(C)S(=O)(=O)c2cccs2)cc1	.	29	40	.	.	.
O=C(Nc1ccc(F)cc1)c1csc(Cc2ccccc2)n1	.	55	104	.	/	.
CC1(c2ccc(OC(F)F)cc2)NC(=O)N(CC(=O)N2c3ccccc3NC(=O)C2(C)C)C1=O (stereo not drawn)	.	/	/	?	/	.
CN(C)S(=O)(=O)N1CCC(n2nccc2NC(=O)CCCc2ccccc2)CC1	.	.	.	?	.	5.22µM
Cc1ccc(NC(=O)CNc2cccc(S(=O)(=O)N3CCCCC3)c2)cc1F	.	/	/	?	/	?

Assay outcomes as filed in PubChem BioAssay.
